KKLEB tox = cytotoxicity in KKLEB CF airway cells, primary screen, cytotoxicity control for CF NF-kB inhibitor project, cell-based, uHTS, fluorescence assay plates | AID 602141, 2011 | activity change (cytotoxicity), % at 5 µM | 360,000 compounds, 0.36% hits | KKLEB CF airway cells viability, ATPlite luminescence, overnight; active compounds read low; cells stimulated with P. aeruginosa culture filtrate;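 active = corrected activity change at or below -50% at 5 µM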
TRAIL sens C8 = viability loss with TRAIL in NB7+C8 cells, primary screen, TRAIL sensitizer project, cell-based, ATPlite luminescence. inhibition (viability loss, TRAIL sensitization), % at 10 µM. 360,000 compounds, 1% hits;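 active = compounds causing at least 50% loss of cell viability in the single-dose screen, relative to plate controls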
HIF-2a inh = HIF-2a reporter inhibitors, primary screen, luminescence, 786-0 RCC cells; 786-0 RCC cells HIF-2a reporter, luciferase luminescence, overnight; inhibition, % at 18.8 µM; 360,000 compounds, 0.72% hits;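 active = inhibition of the luminescence signal of 40% or more relative to plate controls, in a single-dose primary screen at 18.75 µM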
iPSC survival up = enhancers of single-cell hiPSC survival, primary screen, ATPlite luminescence. 100% = ROCK inhibitor wells, 0% = DMSO. survival enhancement, % at 20 µM. 360,000 compounds, 0.044% hits. AID 602274, 2012; in the data active = survival enhancement above about 18%;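 also: cells exposed to compounds for 16 hours before the ATP read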
CF NFkB inh = inhibitors of PAF-induced NF-kB signaling, primary screen, cell-based, GFP fluorescence, uHTS; KKLEB NF-kB-GFP reporter, GFP fluorescence overnight; inhibition, % at 5 µM; 360,000 compounds, 0.86% hits; AID 588850, 2011;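 active = at least 50% inhibition at 5 µM, scaled per plate between neutral and stimulator controls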;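 also: PAF is a Pseudomonas aeruginosa culture filtrate used as stimulus; plate controls were PAF-stimulated DMSO wells for no effect and unstimulated DMSO wells for full effect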
PPC-1+TRAIL kill = compounds killing PPC-1 cancer cells with TRAIL present, primary screen, TRAIL potentiator project, ATPLite luminescence, uHTS. PPC-1 cells + TRAIL, ATPLite viability luminescence. cell killing (% activity), % at 4 µM or 5 µM. 220,000 compounds, 0.41% hits;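 active = cell killing above 50% in the first pass at 4 µM, then a duplicate retest at 5 µM averaging 50% or more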;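 also: plate controls were cells with TRAIL plus DMSO for no effect and medium-only wells lacking cells for full effect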
* marks the source's active call; other numbers are inactive results. In the library only some 2.2% were active in any assay of this set; here they are far more common.

How did O=C1CC2(CCN(C(=O)C(=O)c3c[nH]c4ccccc34)CC2)Oc2ccccc21 do in these assays?
KKLEB tox: -100*; TRAIL sens C8: -3; HIF-2a inh: 5; iPSC survival up: 0; CF NFkB inh: 84*

Results for NC(=S)n1[nH]c(-c2ccc([N+](=O)[O-])cc2)c(N=Nc2ccccc2[N+](=O)[O-])c1=O ?
KKLEB tox: 4; TRAIL sens C8: 4; HIF-2a inh: -14; iPSC survival up: -1; CF NFkB inh: -38; PPC-1+TRAIL kill: 13

Results for COc1ccc(C2(C(=O)c3ccccc3)C(=O)c3ccccc3C2=O)cc1 ?
KKLEB tox: 4; TRAIL sens C8: 55*; HIF-2a inh: -129; iPSC survival up: 0; CF NFkB inh: 19; PPC-1+TRAIL kill: 26

How did CC(Oc1ccc(Cl)cc1Cl)C(=O)NNC(=O)C(=O)N1CCCCC1 (centres undefined) do in these assays?
KKLEB tox: 9; TRAIL sens C8: -3; HIF-2a inh: 3; iPSC survival up: 1; CF NFkB inh: -25; PPC-1+TRAIL kill: 5

Results for O=C(CCS(=O)(=O)c1ccccc1)Nc1cccc(-c2nc3ccccc3s2)c1 ?
KKLEB tox: 26; TRAIL sens C8: 54*; HIF-2a inh: -305; iPSC survival up: -3; CF NFkB inh: -88; PPC-1+TRAIL kill: 22

How did N#C/C(=C/c1cn(-c2ccccc2)nc1-c1cccc(S(=O)(=O)N2CCOCC2)c1)C(=O)NCc1ccco1 do in these assays?
KKLEB tox: -57*; TRAIL sens C8: 17; HIF-2a inh: 9; iPSC survival up: -2; CF NFkB inh: 51*; PPC-1+TRAIL kill: 19

Results for COc1cc(OC)c(C2NC(=O)CCC2[N+](=O)[O-])cc1OC (centres undefined) ?
KKLEB tox: 12; TRAIL sens C8: 4; HIF-2a inh: 5; iPSC survival up: -1; CF NFkB inh: -12

What do the screens show for `CC1(C)CC[C@]2(C(=O)n3ccnc3)CC[C@]3(C)[C@H](C(=O)C=C4[C@@]5(C)C=C(C#N)C(=O)C(C)(C)[C@@H]5CC[C@]43C)[C@@H]2C1`?
KKLEB tox: -70*; TRAIL sens C8: 88*; HIF-2a inh: 90*; iPSC survival up: 0; CF NFkB inh: 85*

Results for Cc1ccc(NC(=O)CNCc2cccs2)cc1Br ?
KKLEB tox: 6; TRAIL sens C8: -36; HIF-2a inh: -91; iPSC survival up: 0; CF NFkB inh: -10

How did COc1ccc(C(=O)O/N=C(\N)c2ccccc2)cc1 do in these assays?
KKLEB tox: 5; TRAIL sens C8: 85*; HIF-2a inh: -189; iPSC survival up: 0; CF NFkB inh: -8

How did Cc1onc(-c2ccccc2)c1CNS(=O)(=O)c1cccc(Br)c1 do in these assays?
KKLEB tox: -8; TRAIL sens C8: -13; HIF-2a inh: 13; iPSC survival up: -1; CF NFkB inh: 8; PPC-1+TRAIL kill: -2

How did COc1ccc(-n2c(C)nnc2SCC(=O)Nc2ccccc2F)cc1 do in these assays?
KKLEB tox: -8; TRAIL sens C8: -3; HIF-2a inh: -8; iPSC survival up: 1; CF NFkB inh: 9

Results for CC1(C)CSC(C)(C)C(=O)N1 ?
KKLEB tox: -10; TRAIL sens C8: -2; HIF-2a inh: 5; iPSC survival up: 1; CF NFkB inh: 3

Results for COc1cc2ccnc(C=O)c2cc1OC ?
KKLEB tox: -26; TRAIL sens C8: 33; HIF-2a inh: 6; iPSC survival up: -2; CF NFkB inh: 86*

What do the screens show for `C/C(=N/NC(=O)c1cnccn1)c1cccs1`?
KKLEB tox: 14; TRAIL sens C8: 10; HIF-2a inh: -121; iPSC survival up: -2; CF NFkB inh: -14; PPC-1+TRAIL kill: 22

What do the screens show for `O=C(C=P(c1ccccc1)(c1ccccc1)c1ccccc1)c1ccccc1-c1ccccc1C(=O)C=P(c1ccccc1)(c1ccccc1)c1ccccc1`?
KKLEB tox: -79*; TRAIL sens C8: 49; HIF-2a inh: 95*; iPSC survival up: -2; CF NFkB inh: 91*

What do the screens show for `CCOc1ccc(-c2cc(C(=O)N3CCC(C)CC3)c3ccccc3n2)cc1`?
KKLEB tox: -41; TRAIL sens C8: 54*; HIF-2a inh: -186; iPSC survival up: 0; CF NFkB inh: 36

How did CCCCCN(C(=O)CCC(=O)OCc1ccc(C(C)C)cc1)c1c(N)n(CCCC)c(=O)[nH]c1=O do in these assays?
KKLEB tox: -54*; TRAIL sens C8: 2; HIF-2a inh: -5; iPSC survival up: 0; CF NFkB inh: 54*

How did Cn1c(N)c(C(=O)CCl)c(=O)n(Cc2ccccc2)c1=O do in these assays?
KKLEB tox: -6; TRAIL sens C8: 90*; HIF-2a inh: 28; iPSC survival up: -2; CF NFkB inh: -2; PPC-1+TRAIL kill: 9

How did FC(F)(F)c1nnc2c(Sc3ccccc3)nc3ccc(Cl)cc3n12 do in these assays?
KKLEB tox: -90*; TRAIL sens C8: 47; HIF-2a inh: 34; iPSC survival up: -5; CF NFkB inh: 96*; PPC-1+TRAIL kill: 27

How did COC(=O)c1cnc(Nc2nc(C(N)c3ccccc3Cl)cs2)nc1C(F)(F)F (centres undefined) do in these assays?
KKLEB tox: -9; TRAIL sens C8: 19; HIF-2a inh: 10; iPSC survival up: -1; CF NFkB inh: 6

How did O=C(NCc1cccs1)C1CCCN(C(=O)Nc2ccccc2)C1 (centres undefined) do in these assays?
KKLEB tox: 8; TRAIL sens C8: -28; HIF-2a inh: 1; iPSC survival up: 0; CF NFkB inh: -1

Results for Cc1ccc(NC(=S)NNC(=O)c2ccc(N3CCOCC3)c([N+](=O)[O-])c2)cc1C ?
KKLEB tox: -6; TRAIL sens C8: 0; HIF-2a inh: 18; iPSC survival up: 2; CF NFkB inh: 1; PPC-1+TRAIL kill: -1

What do the screens show for `CSc1ccc(S(=O)(=O)N2CCC(C(=O)N3CCc4ccccc4C3)CC2)cc1`?
KKLEB tox: -2; TRAIL sens C8: -19; HIF-2a inh: -1; iPSC survival up: 0; CF NFkB inh: -5

Results for CC1(c2ccc3ccccc3c2)NC(=O)N(CC(=O)NCC(C)(C)N2CCOCC2)C1=O (centres undefined) ?
KKLEB tox: -2; TRAIL sens C8: -7; HIF-2a inh: 7; iPSC survival up: 0; CF NFkB inh: 2

Screens: PubChem BioAssay, Sanford-Burnham Center for Chemical Genomics
